The text below walks through data of PubChem BioAssay AID651815 (National Center for Advancing Translational Sciences (NCATS), 2012).

Several values for one entry are separate records, joined by “and”; a condition that tells them apart may be missing. Equal values may be shown once. Out of some 2,100 compounds screened, about 1,100 (52%) were called active. Roughly 29% stayed inconclusive and do not appear here. Calls follow the shape of the dose curve; as a rule, active = well fitted inhibition curve with a large enough effect; inconclusive = small, poorly fitted or top-dose-only effect; inactive = no such curve, though single readings can be large or run the other way. So high a share suggests a set chosen from earlier hits. This is one part of the list.
Potency is read from the fitted curve at half-maximal effect.

Chain of DNA dC->dU-editing enzyme APOBEC-3F (Homo sapiens) (Q8IUX4 whole entry, looked up): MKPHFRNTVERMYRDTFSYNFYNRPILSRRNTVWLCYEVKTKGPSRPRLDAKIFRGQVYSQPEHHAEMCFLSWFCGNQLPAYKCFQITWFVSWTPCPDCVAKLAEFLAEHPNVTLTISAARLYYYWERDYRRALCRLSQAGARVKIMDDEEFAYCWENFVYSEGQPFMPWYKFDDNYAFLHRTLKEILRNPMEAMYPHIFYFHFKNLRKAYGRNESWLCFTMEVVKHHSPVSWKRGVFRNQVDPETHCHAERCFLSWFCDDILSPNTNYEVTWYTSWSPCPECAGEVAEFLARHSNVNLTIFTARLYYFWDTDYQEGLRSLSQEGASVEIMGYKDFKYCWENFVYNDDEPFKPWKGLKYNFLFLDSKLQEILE

This test addresses DNA dC->dU-editing enzyme APOBEC-3F (Homo sapiens) (UniProt Q8IUX4). Nature of the test: qHTS for inhibitors of Vif-A3F interactions: Cherry picks counterscreen. Also: nearly all actives have a fitted effect of over 65% in size. The conditions noted are these: HeLa A3F-eYFP/Vif cells, eYFP fluorescence, 24 h; series mostly up to 46.1 µM. In short, it runs like this: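 Rescue of Vif-driven A3F-eYFP degradation read as cellular eYFP fluorescence after 24 h compound exposure (several concentrations) in stable HeLa cells; MG132 (2 mM stock) as positive control.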
On to `CC(Nc1oc(-c2ccc(COc3ccccc3)o2)nc1C#N)c1ccccc1` (stereo unspecified), for which the Potency entry was “inactive”.

Take `CN1C(=O)C(O)(C2COC(C)(C)CC2=O)c2cc(Br)ccc21` (stereo unspecified): the Potency entry was “inactive”.

`O=C(O)CSc1cc(NS(=O)(=O)c2cccc([N+](=O)[O-])c2)c2ccccc2c1O`: the Potency entry was “inactive”. Regarding `CCCCN(CCCC)c1ccc(/C=C/c2ccnc3ccccc23)cc1`, the Potency is 23.1 µM (active). For `Cn1cc(/C=C2\SC(=O)N(c3ccccc3)C2=O)c2ccccc21`, the Potency is 16.4 µM (active). As to `CC(C)c1ccc(C(=O)NCCCNC(=O)c2cnccn2)cc1`, the Potency result is “inactive”. For `CCCCCCc1cc2cc(-c3nnc(-c4ccccc4OC)o3)c(=O)oc2cc1O`, the Potency is 1.98 µM (active). For `COc1ccc(C(=O)NC2CCCc3ccccc32)cc1[N+](=O)[O-]` (stereo unspecified), the Potency is 8.86 µM (active). For `CC[n+]1cc(C)ccc1/C=C/c1ccc(N(C)C)cc1`, the Potency was 17.7 µM (active).

On to `O=C(N/N=C/c1ccc2c(c1)OCO2)c1cc(-c2ccncc2)nc2ccccc12`, for which the Potency was 6.27 µM (active). The figure for `COc1cc(C2c3cc4c(cc3C(OC3OC5COC(c6cccs6)OC5C(O)C3O)C3COC(=O)C23)OCO4)cc(OC)c1O` (stereo unspecified) is 11.2 µM (active). In the case of `CC(C)CC(=O)NC(=S)N(Cc1ccccc1)Cc1ccccc1`, the Potency entry is “inactive”. For `Cc1cc(C)c2nc(SCC(=O)N3CC(=O)Nc4ccccc43)c(C#N)cc2c1`, the Potency is 3.14 µM (active). Turning to `COc1cccc2nccc(/C=C/c3ccc(N(C)C)cc3)c12`, the Potency was 20.6 µM (active). In the case of `COc1cc(C2C3=C(COC3=O)Oc3cc4c(cc32)OCO4)ccc1OC(C)=O` (stereo unspecified), the Potency is 3.14 µM (active). For `O=C(N/N=C/c1c(O)n(-c2ccc(Cl)cn2)c(=O)c2ccccc12)c1ccncc1`, the Potency entry is “inactive”. For `COc1cc(/C=C2\C(=N)N3N=C(S(C)(=O)=O)SC3=NC2=O)ccc1OC(=O)c1ccco1`, the Potency result is “inactive”. For `N#CCSc1ccccc1NC(=O)CN1C(=O)NC(CCc2ccccc2)C1=O` (stereo unspecified), the Potency result was “inactive”.

As for `COc1cccc(Cn2c(-c3nonc3N)nc3ccccc32)c1`, the Potency is 1.58 µM (active). Take `CCCN(C(=O)CSc1n[nH]c(-c2ccc(OC)cc2)n1)c1c(N)n(Cc2ccccc2)c(=O)[nH]c1=O`: the Potency entry was “inactive”.

In the case of `COc1ccc(-n2c(O)c(/C=N/NS(=O)(=O)c3cc(C)ccc3C)c3ccccc3c2=O)cc1OC`, the Potency is 13 µM (active).

Consider `COC(=O)C1=COC(C)C2CN3CCc4c([nH]c5cc(OC)c(OC)cc45)C3CC12` (stereo unspecified), for which the Potency result was “inactive”.

As for `CCN(CC)c1ccc(/C=N/N=C(N)N)c(O)c1`, the Potency is 4.44 µM (active). `Nc1nn(-c2ccccc2)c(N)c1N=Nc1ccccc1`: the Potency is 2.23 µM (active).

With `COc1cccc(-c2ccc3c(N)c(C(=O)c4ccc(Cl)cc4)sc3n2)c1`, the Potency is 16.4 µM (active). Turning to `CCCCn1c(N)c(N(Cc2ccccc2OC)C(=O)c2ccc([N+](=O)[O-])s2)c(=O)[nH]c1=O`, the Potency entry is “inactive”. Consider `COc1cc(/C=C(/C#N)c2nc3ccccc3[nH]2)ccc1OCC(=O)Nc1ccccc1C(C)C`, for which the Potency is 13 µM (active).

As to `CC(=O)Nc1ccc(S(=O)(=O)N2c3ccccc3C(C)=CC2(C)C)cc1`, the Potency was 2.23 µM (active). Take `c1ccc2c(c1)nc(NCC1CCCO1)c1nnnn12` (stereo unspecified): the Potency was 18.4 µM (active). Consider `Cc1cccc(C)c1Nc1nc2ccccc2nc1NS(=O)(=O)c1ccccc1`, for which the Potency was 23.1 µM (active).

`CC(=O)Nc1ccc(-c2ccnc3c2CC(C(=O)Nc2cccc(N(C)C)c2)O3)cc1` (stereo unspecified): the Potency was 12.5 µM (active). `O=C(/C=C/c1cccs1)NCc1ccc2c(c1)OCO2`: the Potency entry was “inactive”. With `Cc1ccc(NC(=S)N/N=C2\CCCCC2C)cc1` (stereo unspecified), the Potency entry is “inactive”. Regarding `COc1ccc(-n2c(O)c(/C=N/NS(=O)(=O)c3ccc(C)cc3)c3ccccc3c2=O)cc1OC`, the Potency was 18.4 µM (active).

Turning to `COc1cc(-c2noc(C)c2/C=C/c2ccc(OC(C)=O)cc2)cc(OC)c1OC`, the Potency was 0.627 µM (active). In the case of `CN(C)c1ccc(C=Cc2nccc3ccccc23)cc1`, the Potency is 14 µM (active). Regarding `CCN(CC)c1cc(C)c(/C=C/c2ccnc3ccccc23)cc1C`, the Potency was 20.6 µM (active). The figure for `CC(=Nc1ccccc1)C1=C(O)C(Cc2ccccc2)NC1=O` (stereo unspecified) is 0.314 µM (active); for `Nc1c(C(=O)Nc2nc3ccccc3s2)sc2nc(-c3cccs3)ccc12` it is 18.4 µM (active). In the case of `COc1ccc(C(=O)N/N=C/c2cc(Br)ccc2O)cc1OC`, the Potency entry is “inactive”. Regarding `COc1ccc2c(c1)c1nc3ccccc3nc1n2CC(=O)OC(C)C`, the Potency was 3.66 µM (active). The figure for `CC1CCN(c2ccc3c(c2)S(=O)(=O)c2cccc(C(=O)NCc4cccc(F)c4)c2C3=O)CC1` is 14 µM (active); for `CCCCN(C(=O)c1ccc([N+](=O)[O-])s1)c1c(N)n(CCCC)c(=O)[nH]c1=O` it is “inactive”; for `COc1ccccc1NC(=O)C1=C(C)Nc2nc3ccccc3n2C1c1cccs1` (stereo unspecified) it is 1.4 µM (active). Consider `CC(=O)N/N=C/c1cc(C(C)(C)C)cc(/C=N/NC(C)=O)c1O`, for which the Potency is 23.1 µM (active). Turning to `Cc1[nH]c2ccccc2c1/C=C/c1ccc2ccccc2n1`, the Potency is 18.4 µM (active). In the case of `O=C1N/C(=C\c2ccccc2)c2ccccc21`, the Potency was 1.58 µM (active). Take `Nc1ccccc1C=C1Cc2ccccc2C1=O`: the Potency was 16.4 µM (active).

Consider `Nc1nc2n[nH]nc2c(=O)[nH]1`, for which the Potency was 9.2 µM (active) and 3.96 µM (active). The figure for `O=c1c2ccccc2nc(/C=C/c2ccc([N+](=O)[O-])o2)n1CCCO` is 23.1 µM (active); for `COc1cc(C(=O)NCC(=O)N2CCN(S(=O)(=O)c3cc(C)ccc3C)CC2)cc(OC)c1OC` it is 3.96 µM (active). The figure for `N#CC1=C2SCC(O)(c3ccccc3)N2C(=O)CC1c1ccccc1` (stereo unspecified) is 4.98 µM (active); for `Cc1ccc(C2=NN(C(=O)c3cccs3)C(c3ccccc3O)C2)cc1` (stereo unspecified) it is “inactive”. Take `CC(O)CN(CC(C)O)c1ccc2c(c1)Cc1cc([N+](=O)[O-])ccc1-2` (stereo unspecified): the Potency is 2.31 µM (active). On to `NC(=O)C1CCN(c2nc3ccccc3nc2NS(=O)(=O)c2ccc(Br)cc2)CC1`, for which the Potency was 16.4 µM (active).

As for `N#CCC(=O)N/N=C/c1ccc(N2N=C(c3ccccc3)CC2c2ccccc2)cc1` (stereo unspecified), the Potency was 16.4 µM (active). As to `OCCCn1c(C2CCCN2c2nc(-c3ccc(Cl)cc3)cs2)nc2cc(Cl)c(Cl)cc21` (stereo unspecified), the Potency entry is “inactive”. As for `CC(=O)c1sc(N/N=C\c2c(O)ccc3ccccc23)nc1C`, the Potency is 14 µM (active). Consider `CN(C)C(=O)c1cccc(-c2cnc3c(NC=O)cc(-c4ccccc4F)cn23)c1`, for which the Potency result is “inactive”. On to `CCOC(=O)c1sc2cc([N+](=O)[O-])cc(SCC(C)C)c2c1N`, for which the Potency was 2.31 µM (active). The figure for `COc1ccc(OC)c(NS(=O)(=O)c2ccc(Cl)s2)c1` is 11.2 µM (active).

Consider `CCOc1cc(C#N)c(NC(=O)c2cccnc2)cc1OCC`, for which the Potency was 3.53 µM (active). Regarding `N#CCc1ccc(NC(=O)/C=C/c2ccc([N+](=O)[O-])o2)cc1`, the Potency was 11.6 µM (active). The figure for `CN(C)c1ccc(/C=C/c2nc3ccccc3c(=O)n2CCO)cc1` is 23.1 µM (active); for `Cc1ccc(/C=C/c2ccc(N(C)C)cc2)[n+](C)c1` it is 15.8 µM (active); for `O=C(CSc1ccccc1)Nc1nc2ccccc2[nH]1` it is 8.86 µM (active). On to `COc1ccccc1CCC(=O)Nc1ccc2c(c1)c(=O)n(C)n2-c1cccs1`, for which the Potency is 3.14 µM (active). As to `COCCNC(=S)NN=C1CCCCCC1`, the Potency entry is “inactive”. Turning to `CCOC(=O)Cc1ccc(Nc2nc3cc(-c4sccc4C)sc3c(=O)n2C)cc1`, the Potency was 3.96 µM (active).

Turning to `CCN(CC)c1nc2cc(OC)ccc2cc1C#N`, the Potency entry was “inactive”.

As to `Cc1noc(C)c1COc1ccc(C(=O)NNC(=O)c2ccccc2F)cc1`, the Potency is 9.94 µM (active). For `CCCc1nc2c(C)cc(Br)cn2c1Cc1ccccc1`, the Potency entry is “inactive”. As to `Cc1ccc(CNC(=O)c2cccc3c2C(=O)c2ccc(N4CCC(C)CC4)cc2S3(=O)=O)cc1`, the Potency is 14.6 µM (active). Consider `Cc1ccc(O)c(NC(=O)c2cc(-c3ccccc3O)no2)c1`, for which the Potency was 20.6 µM (active).

`C=CCOc1c(Cl)cc(C(=S)N2CCCC2)cc1OCC`: the Potency is 14 µM (active). For the compound `Cc1cc2nc(SCCOC(=O)Nc3cccc(Cl)c3)nc(C)c2cc1C`, the Potency result was “inactive”.

`N#Cc1ccc(-c2cccnc2)nc1SCC(=O)c1ccccc1`: the Potency was 2.91 µM (active).

For `CC1CC(C)(C)Nc2ccc(OC(=O)c3ccco3)cc21` (stereo unspecified), the Potency is 18.4 µM (active). In the case of `CN(Cc1cnn(Cc2ccccc2)c1)C(=O)c1cccc(S(=O)(=O)N2CCOCC2)c1`, the Potency was 11.2 µM (active). The figure for `CCN(CC)C(=O)Cn1c(C)c(/C=C/c2cc[n+](C)cc2)c2ccccc21` is 7.9 µM (active); for `CCOc1ccc(-c2cc(C(=O)N/N=C(\C)c3cccnc3)c3ccccc3n2)cc1` it is “inactive”. On to `O=C(c1cc(-c2ccncc2)nc2ccccc12)N1CCN(c2ccccn2)CC1`, for which the Potency was 6.27 µM (active). With `Nc1[nH]c2cc([N+](=O)[O-])ccc2c1-c1ccccn1`, the Potency was 20.6 µM (active).

As to `COc1ccc(-c2cc(NC=O)c3ncc(-c4ccc(OC)c(OC)c4)n3c2)cc1OC`, the Potency was 4.44 µM (active). The entry for `CS(=O)(=O)Nc1ccc(C2=NN(S(C)(=O)=O)C(c3ccc4nccnc4c3)C2)cc1` (stereo unspecified) is “inactive”; for `Fc1ccccc1Nc1nc2ccccc2n2nnnc12` it is 14.6 µM (active); for `CC(=O)n1c2ccccc2c2nc3ccccc3nc21` it is 5.8 µM (active). For `COC(=O)C1C2CC3c4[nH]c5cc(OC)ccc5c4CCN3CC2CC(OC2CCCCO2)C1OC` (stereo unspecified), the Potency entry is “inactive”. The figure for `O=C1C=C(Nc2ccc(Cl)cc2Cl)CC(c2ccco2)C1` (stereo unspecified) is 4.98 µM (active); for `CCCNc1c(F)c(F)c2c(C)c3ccccc3nc2c1F` it is 15.8 µM (active). `CS(=O)(=O)N(CC(=O)N1CCN(Cc2ccccc2)CC1)c1ccccc1F`: the Potency result is “inactive”.

Consider `CCOc1ccc(S(=O)(=O)N(CC(=O)N/N=C/c2ccc(-c3ccc([N+](=O)[O-])cc3)o2)c2ccccc2)cc1`, for which the Potency was 3.53 µM (active).

Turning to `CCNc1ccc(Br)cc(C(=O)/C=C/c2ccc3c(c2)OCO3)c1=O`, the Potency was 18.4 µM (active). Consider `CCN(CC)c1ccc(/C=c2/sc3nnc(-c4ccccc4C)n3c2=O)cc1`, for which the Potency was 16.4 µM (active).

For `CCN(CC)c1ccc(/C=N/NC(=O)c2ccco2)cc1`, the Potency is 6.27 µM (active).

`O=C1CC(c2cc(F)ccc2F)c2cc3c(cc2N1)CCC3` (stereo unspecified): the Potency was 3.14 µM (active).
